# Reference: PubChem BioAssay (EPA / NIEHS)
# Inconclusive results are not listed. The source holds several records for some structures; these can differ, active in one and inactive in another. Active and inactive are the calls of the source. Rule for the calls, unless noted: active = hit-call score of the fitted dose curve at least 0.9, where 1 is the maximum; inconclusive = response in the unintended direction; inactive = score below 0.9.
# Columns and labels:
# [1] = tested on: Sodium/Iodide Symporter (NIS), SLC5A5 (gene 6528); assay: CPHEA_Stoker_NIS_Inhibition_RAIU: CPHEA's Radioactive Iodide Uptake (RAIU) Assay for Sodium/Iodide Symporter (NIS) Inhibition, Stoker and Laws Labs (AID 2283841)
# Outline: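 HEK293T cells stably expressing human NIS (hNIS-HEK293T-EPA) were exposed to test chemicals at 0.001–100uM (0.5% final DMSO) with 125I at a final 329pM in HBSS/10mM HEPES pH 7.4. After 2 hours at room temperature and ice-cold washes, intracellular 125I was counted as CPM and normalized to DMSO wells.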
# [2] = CPHEA_Stoker_NIS_Cytotoxicity: Cytotoxicity Assessment for CPHEA's Radioactive Iodide Uptake (RAIU) Assay for Sodium/Iodide Symporter (NIS) Inhibition, Stoker and Laws Labs (AID 2283897)
# Outline: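 hNIS-HEK293T-EPA human kidney cells were exposed for 2 hours at room temperature to test chemicals (0.001–100uM, 0.5% final DMSO) in HEPES-buffered HBSS, pH 7.4. Viability was read as ATP content by luciferase bioluminescence, loss of signal versus DMSO.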
# PGR (gene 5241) = PGR (gene 5241) (UniProt P06401); assay: TOX21_PR_BLA_Followup_Agonist_ratio: Tox21 HEK293 Progesterone Receptor (PR) Agonism Beta-lactamase Follow-Up Assay, Ratio (AID 2283933)
# Outline: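 PR-UAS-bla HEK293T cells (GAL4-UAS beta-lactamase reporter) in medium with 2% charcoal-stripped FBS received compounds after 6 hr at 37C, then incubated 16 hr. LiveBLAzer FRET substrate added, 2 hr room temperature; cleaved/uncleaved (ch2/ch1) ratio fitted upward versus DMSO.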
# [3] = tested on: zebrafish Peroxisome Proliferator-activated Receptor gamma (PPARg), gene 557037; assay: ATG_zfPPARg_XSP2: Attagene TRANS-FACTORIAL Multi-Species (XSP2) HepG2 Assay for zebrafish Peroxisome Proliferator-activated Receptor gamma (PPARg) (AID 2283833);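 note: actives increase reporter signal over DMSO so AC50 reflects activation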
# Outline: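 HepG2 cells transiently transfected with multiplexed GAL4-UAS reporter units expressing chimeric NR-Gal4 receptors, dosed 24 h. Reporter mRNA quantified by RT-PCR, fluorescent labelling, HpaI digestion and capillary electrophoresis; gain of signal fitted against DMSO.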
# [4] = tested on: turtle Thyroid Hormone Receptor, alpha (TRa), gene 101949057; assay: ATG_trTRa_XSP2: Attagene TRANS-FACTORIAL Multi-Species (XSP1) HepG2 Assay for turtle Thyroid Hormone Receptor, alpha (TRa) (AID 2283834);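 note: hits raise reporter mRNA over the DMSO baseline so AC50 marks activators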
# Outline: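 HepG2 cells transiently transfected with GAL4-UAS reporter units for chimeric turtle TRa-Gal4; mRNA measured 24 h after dosing by RT-PCR and capillary electrophoresis fluorescence, gain of signal fitted against DMSO.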
# [5] = target: zebrafish Thyroid Hormone Receptor beta (TRb), thrb (gene 30607) (UniProt Q9PVE4); assay: ATG_zfTRb_XSP2: Attagene TRANS-FACTORIAL Multi-Species (XSP1) HepG2 Assay for zebrafish Thyroid Hormone Receptor beta (TRb) (AID 2283836)
# Outline: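 HepG2 cells transiently transfected with multiplexed GAL4-UAS reporter units expressing chimeric NR-Gal4 proteins; read 24 h after dosing. Reporter mRNA quantified by RT-PCR, 6-FAM labelling, HpaI digest and capillary electrophoresis; gain of signal fitted relative to DMSO.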
# [6] = ATG_XTT_Cytotoxicity_XSP2: Cytotoxicity Assessment in the Attagene TRANS-FACTORIAL Multi-Species (XSP2) HepG2 Assay (AID 2283837)
# Outline: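 HepG2 cells, transiently transfected with multiple reporter constructs, exposed to chemical for 24 h. Cell number assessed with XTT fluorescence read-out; loss of signal fitted relative to DMSO.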
# [7] = target: human Thyroid hormone Receptor alpha (TRa), THRA (gene 7067) (UniProt P10827); assay: ATG_hTRa_XSP2: Attagene TRANS-FACTORIAL Multi-Species (XSP2) HepG2 Assay for human Thyroid hormone Receptor alpha (TRa) (AID 2283838)
# Outline: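 HepG2 cells transiently transfected with multiplexed GAL4-UAS reporter units and exogenous NR-GAL4 chimeras; 24 h chemical exposure with 3 nM 6-alpha-fluorotestosterone and 1.5 nM norgestrel present. Reporter mRNA measured by RT-PCR, FAM labelling, HpaI digestion, capillary electrophoresis; gain-of-signal versus DMSO.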
# [8] = target: frog Thyroid hormone Receptor alpha (TRa), thra-a (gene 397942) (UniProt P15204); assay: ATG_frTRa_XSP2: Attagene TRANS-FACTORIAL Multi-Species (XSP2) HepG2 Assay for frog Thyroid hormone Receptor alpha (TRa) (AID 2283839);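 for AC50: AC50 reflects induction of frog TRa-driven reporter mRNA above DMSO baseline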
# Outline: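 HepG2 transiently transfected with multiplexed GAL4-UAS reporters driven by frog TRa-Gal4 chimeras; 24 h chemical exposure. Reporter mRNA quantified by RT-PCR, FAM labelling, HpaI digestion and capillary electrophoresis; gain of signal versus DMSO.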
# [9] = target: human Thyroid hormone Receptor beta (TRb), THRB (gene 7068) (UniProt P10828); assay: ATG_hTRb_XSP2: Attagene TRANS-FACTORIAL Multi-Species (XSP2) HepG2 Assay for human Thyroid hormone Receptor beta (TRb) (AID 2283840);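 note: actives raise reporter mRNA so potency reflects agonist-like gain of signal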
# Outline: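 HepG2 transiently transfected with a multi-species panel including a human TRb–Gal4 chimera driving Gal4-UAS reporters; medium contained 3 nM 6-alpha-fluorotestosterone and 1.5 nM norgestrel. 24 h dosing; RT-PCR/capillary electrophoresis readout; positive-direction fit vs DMSO.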
# [10] = CEETOX_H295R_11DCORT_noMTC: CeeTox H295R High-throughput Steroidogenesis Assay for 11-Deoxycortisol (11DCORT), maximum tolerated concentration (MTC) filtered results only (AID 2283911; active = hit-call score of the fitted dose curve at least 0.9, where 1 is the maximum; inactive = score below 0.9); conditions: actives raise or lower the signal
# Outline: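 H295R cells were prestimulated 48 h with 10 uM forskolin, then exposed 48 h to chemical (0.1% DMSO final). 11-Deoxycortisol in the medium was measured by MTBE extraction and HPLC-MS/MS, with bidirectional fitting versus DMSO and no MTC filtering of concentrations.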
# [11] = CEETOX_H295R_OHPREG_noMTC: CeeTox H295R High-throughput Steroidogenesis Assay for OH-Pregnenolone (OHPREG), maximum tolerated concentration (MTC) filtered results only (AID 2283912; active = hit-call score of the fitted dose curve at least 0.9, where 1 is the maximum; inactive = score below 0.9); conditions: actives raise or lower the signal
# Outline: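 H295R cells prestimulated 48 h with 10 uM forskolin, then exposed 48 h to compound (0.1% DMSO). 17alpha-hydroxypregnenolone in medium measured by MTBE extraction and HPLC-MS/MS; bidirectional fit vs DMSO, concentrations not MTT/MTC-filtered.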
# [12] = CEETOX_H295R_OHPROG_noMTC: CeeTox H295R High-throughput Steroidogenesis Assay for OH-Progesterone (OHPROG), maximum tolerated concentration (MTC) filtered results only (AID 2283914; active = hit-call score of the fitted dose curve at least 0.9, where 1 is the maximum; inactive = score below 0.9); conditions: actives raise or lower the signal
# Outline: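 H295R cells prestimulated 48 h with 10 uM forskolin, then exposed 48 h to chemical (0.1% DMSO final). 17alpha-hydroxyprogesterone in medium quantified by HPLC-MS/MS after MTBE extraction; bidirectional fitting versus DMSO, concentrations not MTC-filtered.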
# [13] = CEETOX_H295R_CORTISOL_noMTC: CeeTox H295R High-throughput Steroidogenesis Assay for Cortisol, maximum tolerated concentration (MTC) filtered results only (AID 2283916; active = hit-call score of the fitted dose curve at least 0.9, where 1 is the maximum; inactive = score below 0.9); conditions: actives raise or lower the signal
# Outline: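 H295R human adrenal cells prestimulated 48 h with 10 uM forskolin, then exposed 48 h to chemical in 0.1% DMSO; cortisol in medium quantified by HPLC-MS/MS; bidirectional fit vs DMSO baseline, concentrations not MTT-filtered for MTC.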
# [14] = CEETOX_H295R_CORTIC_noMTC: CeeTox H295R High-throughput Steroidogenesis Assay for Corticosterone (CORTIC), maximum tolerated concentration (MTC) filtered results only (AID 2283917; active = hit-call score of the fitted dose curve at least 0.9, where 1 is the maximum; inactive = score below 0.9); conditions: actives raise or lower the signal
# Outline: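 H295R adrenal cells pre-stimulated 48 h with 10 uM forskolin, then exposed 48 h to chemical in 0.1% DMSO; corticosterone in medium quantified by HPLC-MS/MS, fitted bidirectionally versus DMSO without MTT-based concentration filtering.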
# [15] = CEETOX_H295R_DOC_noMTC: CeeTox H295R High-throughput Steroidogenesis Assay for DOC, maximum tolerated concentration (MTC) filtered results only (AID 2283918; active = hit-call score of the fitted dose curve at least 0.9, where 1 is the maximum; inactive = score below 0.9); conditions: actives raise or lower the signal
# Outline: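 H295R cells prestimulated 48 h with 10 uM forskolin, then exposed 48 h to chemical in 0.1% DMSO. 11-Deoxycorticosterone in medium measured by MTBE extraction and HPLC-MS/MS; bidirectional fit vs DMSO, no MTC filter.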
# [16] = CEETOX_H295R_PROG_noMTC: CeeTox H295R High-throughput Steroidogenesis Assay for Progesterone (PROG), maximum tolerated concentration (MTC) filtered results only (AID 2283920; active = hit-call score of the fitted dose curve at least 0.9, where 1 is the maximum; inactive = score below 0.9); conditions: actives raise or lower the signal
# Outline: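 H295R cells, prestimulated 48 h with 10 uM forskolin, exposed 48 h to chemical in 0.1% DMSO. Medium progesterone quantified by MTBE extraction and HPLC-MS/MS; bidirectional fit versus DMSO, concentrations not MTT-filtered.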
# [17] = ATG_M_61_XSP2: Attagene TRANS-FACTORIAL Multi-Species (XSP2) HepG2 Assay for M61 Transcription Factor (Internal Marker) (AID 2283835; active = hit-call score of the fitted dose curve at least 0.9, where 1 is the maximum; inactive = score below 0.9;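 note: active means a rise in signal above the DMSO baseline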)
# Outline: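 HepG2 cells transiently transfected with multiple GAL4-UAS reporter units; reporter mRNA measured 24 h after dosing by RT-PCR, fluorescent labelling and capillary electrophoresis. Medium contained 3 nM 6-alpha-fluorotestosterone and 1.5 nM norgestrel; internal marker, DMSO baseline.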
# Sequence of zebrafish Thyroid Hormone Receptor beta (TRb), thrb (gene 30607) (Q9PVE4 whole entry, looked up, the tested form may be a part): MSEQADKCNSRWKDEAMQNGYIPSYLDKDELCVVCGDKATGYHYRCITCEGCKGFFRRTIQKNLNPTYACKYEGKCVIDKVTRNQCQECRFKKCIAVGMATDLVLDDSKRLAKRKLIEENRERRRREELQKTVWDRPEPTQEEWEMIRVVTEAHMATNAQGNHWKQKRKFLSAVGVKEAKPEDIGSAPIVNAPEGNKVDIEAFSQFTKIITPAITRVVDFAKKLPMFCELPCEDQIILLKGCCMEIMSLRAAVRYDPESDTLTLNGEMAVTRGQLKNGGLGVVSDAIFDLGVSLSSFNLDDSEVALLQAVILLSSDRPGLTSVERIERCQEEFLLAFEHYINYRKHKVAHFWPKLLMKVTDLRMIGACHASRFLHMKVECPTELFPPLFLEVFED
# Sequence of human Thyroid hormone Receptor beta (TRb), THRB (gene 7068) (P10828 whole entry, looked up, the tested form may be a part): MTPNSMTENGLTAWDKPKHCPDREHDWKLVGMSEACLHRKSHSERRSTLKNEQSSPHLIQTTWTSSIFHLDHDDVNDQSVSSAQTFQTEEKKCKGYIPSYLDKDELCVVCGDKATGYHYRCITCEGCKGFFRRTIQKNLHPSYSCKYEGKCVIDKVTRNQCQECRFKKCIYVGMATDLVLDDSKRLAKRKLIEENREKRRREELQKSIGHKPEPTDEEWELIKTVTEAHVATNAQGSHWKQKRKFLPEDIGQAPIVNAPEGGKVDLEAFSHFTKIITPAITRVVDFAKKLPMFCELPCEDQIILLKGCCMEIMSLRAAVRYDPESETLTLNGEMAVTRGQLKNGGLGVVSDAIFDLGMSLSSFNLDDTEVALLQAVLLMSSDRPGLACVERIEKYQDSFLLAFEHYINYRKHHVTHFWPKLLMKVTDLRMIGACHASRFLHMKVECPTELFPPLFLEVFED
# Sequence of frog Thyroid hormone Receptor alpha (TRa), thra-a (gene 397942) (P15204 whole entry, looked up, the tested form may be a part): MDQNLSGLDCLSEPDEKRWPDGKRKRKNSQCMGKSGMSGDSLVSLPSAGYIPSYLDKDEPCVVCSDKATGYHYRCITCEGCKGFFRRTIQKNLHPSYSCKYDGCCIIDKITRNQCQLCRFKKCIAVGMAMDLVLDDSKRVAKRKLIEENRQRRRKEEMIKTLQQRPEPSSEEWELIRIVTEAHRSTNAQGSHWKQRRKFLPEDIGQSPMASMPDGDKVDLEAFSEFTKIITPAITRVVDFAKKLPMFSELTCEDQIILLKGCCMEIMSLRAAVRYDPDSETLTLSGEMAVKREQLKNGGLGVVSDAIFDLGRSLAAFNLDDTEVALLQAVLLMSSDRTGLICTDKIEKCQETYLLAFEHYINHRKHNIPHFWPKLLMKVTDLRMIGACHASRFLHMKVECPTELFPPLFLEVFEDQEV
# Sequence of PGR (gene 5241) (P06401 whole entry, looked up, the tested form may be a part): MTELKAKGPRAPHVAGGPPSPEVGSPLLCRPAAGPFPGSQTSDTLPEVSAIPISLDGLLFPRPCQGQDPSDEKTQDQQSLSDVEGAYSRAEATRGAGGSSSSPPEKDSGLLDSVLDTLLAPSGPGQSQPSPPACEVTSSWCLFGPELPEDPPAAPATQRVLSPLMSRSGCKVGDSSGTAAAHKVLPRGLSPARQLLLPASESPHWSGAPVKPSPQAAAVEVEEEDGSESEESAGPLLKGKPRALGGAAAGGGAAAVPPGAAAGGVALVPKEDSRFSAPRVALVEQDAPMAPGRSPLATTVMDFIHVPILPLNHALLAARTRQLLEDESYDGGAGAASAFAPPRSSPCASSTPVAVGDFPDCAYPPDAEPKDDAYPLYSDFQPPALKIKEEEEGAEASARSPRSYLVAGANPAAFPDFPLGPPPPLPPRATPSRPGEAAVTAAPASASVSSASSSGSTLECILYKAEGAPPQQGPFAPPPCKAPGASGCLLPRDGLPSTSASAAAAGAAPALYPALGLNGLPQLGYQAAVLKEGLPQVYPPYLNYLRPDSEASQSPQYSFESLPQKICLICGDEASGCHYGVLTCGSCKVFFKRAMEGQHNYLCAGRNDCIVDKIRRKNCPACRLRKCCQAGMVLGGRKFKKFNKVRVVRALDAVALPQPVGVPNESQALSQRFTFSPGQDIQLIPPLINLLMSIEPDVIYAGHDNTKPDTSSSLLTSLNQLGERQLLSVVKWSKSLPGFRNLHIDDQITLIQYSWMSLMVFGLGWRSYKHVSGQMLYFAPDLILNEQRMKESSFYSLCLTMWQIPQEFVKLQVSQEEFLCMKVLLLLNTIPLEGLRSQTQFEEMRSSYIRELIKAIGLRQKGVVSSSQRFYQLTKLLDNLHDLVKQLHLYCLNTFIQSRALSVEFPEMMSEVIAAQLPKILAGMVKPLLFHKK
# Sequence of human Thyroid hormone Receptor alpha (TRa), THRA (gene 7067) (P10827 whole entry, looked up, the tested form may be a part): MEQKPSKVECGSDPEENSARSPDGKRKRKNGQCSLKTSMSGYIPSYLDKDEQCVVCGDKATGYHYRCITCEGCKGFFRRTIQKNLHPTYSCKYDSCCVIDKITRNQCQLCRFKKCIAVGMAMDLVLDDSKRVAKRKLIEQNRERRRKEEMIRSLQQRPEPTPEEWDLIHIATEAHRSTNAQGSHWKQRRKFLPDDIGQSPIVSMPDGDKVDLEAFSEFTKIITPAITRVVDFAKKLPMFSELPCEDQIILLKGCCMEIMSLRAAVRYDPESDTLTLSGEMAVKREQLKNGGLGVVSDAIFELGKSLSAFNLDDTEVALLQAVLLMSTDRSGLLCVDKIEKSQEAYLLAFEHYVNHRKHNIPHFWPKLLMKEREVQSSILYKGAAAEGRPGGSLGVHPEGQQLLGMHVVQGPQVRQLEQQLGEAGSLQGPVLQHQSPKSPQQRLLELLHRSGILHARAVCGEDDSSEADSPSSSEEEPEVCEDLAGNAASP
smiles,measurement,setting,value
O=C(O)C1(c2ccc3c(c2)OC[C@H](Cc2ccc(-c4ccccc4)cc2)[C@H]3O)CCCC1,outcome,[1],inactive
same,outcome,[2],inactive
Cc1cc(Cl)ccc1OC(C)C(=O)O (stereo unspecified),outcome,[1],inactive
OC(c1ccc(Cl)cc1)(c1ccc(Cl)cc1)c1cccnc1,outcome,PGR (gene 5241),inactive
CC(C)CC(C)(c1ccc(O)cc1)c1ccc(O)cc1,outcome,PGR (gene 5241),inactive
O=S1OC[C@@H]2[C@H](CO1)[C@]1(Cl)C(Cl)=C(Cl)[C@@]2(Cl)C1(Cl)Cl (stereo partly specified),outcome,[1],inactive
same,outcome,[2],inactive
CC(=Cc1ccccc1)[N+](=O)[O-],outcome,[1],inactive
same,outcome,[2],inactive
Oc1cc(Cl)c(Cl)cc1Cl,outcome,[3],inactive
same,AC50,[4],21.7 µM (active)
same,outcome,[4],inactive
same,outcome,[5],inactive
same,outcome,[6],inactive
same,AC50,[7],26.3 µM (active)
same,outcome,[7],inactive
same,AC50,[8],100 µM (active)
same,outcome,[8],inactive
same,outcome,[9],inactive
same,outcome,[1],inactive
same,outcome,[2],inactive
CC(C)(C)c1ccccc1O,outcome,[2],inactive
CCCSP(=S)(OCC)Oc1ccc(SC)cc1 (stereo unspecified),outcome,[1],inactive
same,outcome,[2],inactive
OC[P+](CO)(CO)CO,AC50,[10],6.54 µM (active)
same,AC50,[11],6.42 µM (active)
same,AC50,[12],3.48 µM (active)
same,AC50,[13],4.63 µM (active)
same,AC50,[14],3.54 µM (active)
same,AC50,[15],12.3 µM (active)
same,AC50,[16],2.5 µM (active)
Oc1c(Br)cc(Br)cc1Br,outcome,[1],inactive
same,outcome,[2],inactive
O=[N+]([O-])c1ccccc1O,outcome,[1],inactive
same,outcome,[2],inactive
CC(C)N(C(=O)CCl)c1ccccc1,outcome,[1],inactive
same,outcome,[2],inactive
CCCCCCCCCCCCc1cccc(S(=O)(=O)O)c1,outcome,[1],inactive
same,outcome,[2],inactive
[Cl][Sn]([c]1ccccc1)([c]1ccccc1)[c]1ccccc1,outcome,[3],inactive
same,outcome,[4],inactive
same,outcome,[17],inactive
same,outcome,[5],inactive
same,outcome,[8],inactive
same,AC50,[9],0.558 µM (active)
CCOc1ccc(N)cc1,outcome,[1],inactive
same,outcome,[2],inactive
Cc1cc(Cl)ccc1N,outcome,[10],inactive
same,outcome,[11],inactive
same,AC50,[12],25.5 µM (active)
same,outcome,[13],inactive
same,outcome,[14],inactive
same,outcome,[15],inactive
same,AC50,[16],24.1 µM (active)
CC(C)=CC1C(C(=O)OCc2cccc(Oc3ccccc3)c2)C1(C)C (stereo unspecified),outcome,[1],inactive
same,outcome,[2],inactive
